Article PMC7826789 (International Journal of Molecular Sciences, 2021)

Each molecule was assayed on AURKC.
With `CN1CCN(C(=O)c2ccc(NC(=O)Nc3ccc(N(C)c4ccnc(Nc5ccc(CS(C)(=O)=O)cc5)n4)cc3)cc2)CC1.Cl` [GW830263A] the Kinases covered was “AURKC”.
For `CN(C)CCNC(=O)Nc1ccc(N(C)c2ccnc(Nc3ccc(CS(C)(=O)=O)cc3)n2)cc1.Cl` [GW830900A], the Kinases covered was “AURKC”.
For `CCn1cc(-c2ccnc3[nH]c(-c4cccc(CN(C)C)c4)cc23)c(-c2ccc(NC(=O)N(C)C)cc2)n1` [GSK1070916], the Kinases covered was “AURKC”.
For `COc1cccc(-c2c[nH]c3c(N/N=C/c4ccncc4)ncnc23)c1` [GW814408X], the Kinases covered was “AURKC”.

These molecules were tested on BLK.
With `COc1cc2ncnc(Nc3cccc(Cl)c3F)c2cc1O[C@H]1CC[C@H]([C@@H]2NCCNC2=O)CC1` [BI00133844] the Kinases covered was “BLK”.
In the case of `Cc1ccc(C(=O)Nc2ccc(Nc3ccnc4cc(-c5ccccn5)ccc34)cc2O)cc1` [GW440146], the Kinases covered is reported as “BLK”.
For `COc1cc2ncnc(Nc3cccc(Cl)c3F)c2cc1O[C@H]1CC[C@@]2(CC1)NCCNC2=O` [BI00113608], the Kinases covered was “BLK”.
